Source: PubChem BioAssay AID1362 (SRMLSC, 2008)
About 4,000 (2.1%) of roughly 190,000 compounds were called active. No stated cut-off is given here; in the data, active means inhibition above about 58%; inactive means the rest, inconclusive results apart; tested in S. cerevisiae. For the sample, actives were picked, then their nearest neighbours and some compounds at random.

Experiment: growth inhibition of WT strain, primary screen, mitochondrial fusion inhibitor project, WT and mutant strains, chemical genetic (AID 1362)
Details: mitochondrial fusion phenotypic screen, at 10 µM
[1] = WT strain, growth inhibition, stronger effect = higher value

SMILES	inhibition [1]	inhibition (mutant strain inhibition)
O=c1[nH]c(CN2CCOCC2)nc2scc(-c3ccccc3)c12	5.72% (inactive)	-6.95%
Cc1ccc(CNC(=O)CN2CCN(Cc3ccc(Cl)cc3)C2=O)cc1	4.82% (inactive)	-0.06%
Cc1cnc(C(=O)OCC(=O)NCCCc2ccccc2)cn1	14.9% (inactive)	3.19%
COc1ccc(S(=O)(=O)N(C)CC(=O)N2CCCC2)cc1Cl	-0.67% (inactive)	5.49%
CCCn1c(=S)[nH]c2ccc(C(F)(F)F)cc21	2.77% (inactive)	12.1%
CCNC(=S)N(CCc1c(C)[nH]c2ccc(C)cc12)Cc1ccco1	22.5% (inactive)	-3.3%
O=C(CCCNS(=O)(=O)c1cccc2nsnc12)NCCN1CCN(c2ccccc2F)CC1	-5.33% (inactive)	6.35%
CCOC(=O)c1cnc(-n2nc(C)cc2C)nc1NNc1cc(C)nc(-c2ccccc2)n1	62.1% (active)	-11.2%
CC(C)N(Cc1ccccc1)C(=O)COC(=O)c1cnccn1	-8.68% (inactive)	-4.78%
CC(C)c1ccc(Nc2nnc(SCC(=O)c3nnc(-c4ccccc4)o3)s2)cc1	70.5% (active)	55.7%
O=C(CC1C(=O)NCCN1Cc1ccc(-c2ccccc2)cc1)NCC1CCOCC1 (stereo unspecified)	-14.8% (inactive)	-10.2%
CCCCCCCCn1c2c(c(=N)c3c1CCC3)CCCC2	80.6% (active)	77.5%
COc1ccccc1-n1c(=S)[nH]c2c(sc(=S)n2-c2ccc(C)cc2C)c1=O	-7.13% (inactive)	-4.6%
COC(=O)C1=C(Nc2ccc(OC)cc2)C=C(C)C(C(=O)OC)C1c1ccc(C)cc1 (stereo unspecified)	11.5% (inactive)	5.72%
Cc1cc(C)cc(OCC(=O)NCc2cc(C)nc3ccccc23)c1	-2.23% (inactive)	3.06%
O=C(COC(=O)c1ccc(O)cc1)Nc1nccs1	-7.58% (inactive)	1.79%
Cc1cccc(-n2nc3c(c2NC(=O)c2ccc(Br)o2)CSC3)c1C	8.72% (inactive)	6.28%
Cc1cc(C)cc(NS(=O)(=O)c2ccc(Oc3ncc(C(F)(F)F)cc3Cl)cc2)c1	75.5% (active)	23.7%
CCOC(=O)c1[nH]ncc1CN1CCCC(C(=O)c2ccc(OC)cc2C)C1 (stereo unspecified)	3.7% (inactive)	9.86%
Clc1ccc(C2=CSC3=Nc4cccc5cccc(c45)N23)cc1	61% (active)	25.3%
O=C(c1ccccc1)c1ccc2nc(N3CCCCC3)c3nncn3c2c1	60.2% (active)	50.8%
CCOCCCNC(=S)N1CCC(NC(=O)C2CCCCC2)CC1	6.14% (inactive)	2.16%

SMILES	inhibition [1]	inhibition (mutant strain inhibition)
c1ccc(-c2cc3c(NCC4COc5ccccc5O4)ncnc3s2)cc1 (stereo unspecified)	82% (active)	45.9%
O=[N+]([O-])c1ccccc1NCc1ccc(Cl)cc1	21.2% (inactive)	13.9%
COCCOCCn1cnc2ccccc21	-10.3% (inactive)	-7.09%
COc1ccccc1CNC(=O)CNC(=O)c1cn(-c2ccccc2OC)c(=O)c2ccccc12	-8.54% (inactive)	3.48%
Cc1nc(-c2ccc(Cl)cc2)sc1C(=O)CBr	29.8% (inactive)	16%
CCOC(=O)N1CCN(C(=O)Cn2cnc3ccccc3c2=O)CC1	-8.2% (inactive)	-9.03%
O=c1[nH]n(-c2cccc(Cl)c2)c2ncccc12	3.71% (inactive)	33.7%
COc1cc(/C=N/Nc2ccc(C)cc2)cc(Br)c1O	15.8% (inactive)	37.7%
Oc1ccc(N2CCN(C(=S)NCc3ccccc3)CC2)cc1	-2.43% (inactive)	0.26%
CC(C)(C)c1ccc(OC2=CS(=O)(=O)c3ccccc32)cc1	59% (active)	35.3%
CCN(c1ccc2c(c1)OCO2)S(=O)(=O)c1cc(Br)cc2c1N(C(=O)C1CC1)CC2	82.3% (active)	13.7%
Cn1nnnc1NCc1ccc(Cl)c(Cl)c1	-2% (inactive)	14.5%
CCOC(=O)N/N=C/c1cn(Cc2ccccc2Cl)c2ccccc12	-3.34% (inactive)	-14.2%
CC(=O)OC(COc1ccc(F)cc1)Cn1cnc2ccccc21 (stereo unspecified)	-0.37% (inactive)	4.78%
CC(C)C1Nc2c(C(=O)O)cccc2C(Nc2ccccc2C(=O)O)C1(C)C (stereo unspecified)	-8.7% (inactive)	-3.34%
O=c1cc(N2CCN(Cc3ccccc3)CC2)c(-c2ccccc2)n[nH]1	-12.8% (inactive)	-10.6%
c1ccc(Nc2nc(N3CCOCC3)c3ccccc3n2)cc1	44.7% (inactive)	45.5%
CC/C(=N\NC(=S)NC(C)C)c1ccc(OC(F)F)cc1	32% (inactive)	43.5%
Cc1ccc(S(=O)(=O)Cc2cc(-c3ccc(Cl)cc3)no2)cc1	17.1% (inactive)	12.1%
O=S(=O)(O)c1nc2ccccc2n1Cc1ccc(Cl)cc1Cl	18.7% (inactive)	26%
CCC1CCCCN1S(=O)(=O)Cc1ccccc1Cl (stereo unspecified)	0.45% (inactive)	1.41%
